# Hits are enriched below; roughly 19% of the tested compounds scored in any of these assays.
# IL1B secr inh: inflammasome signaling inhibition, IL-1 beta readout | THP-1 LPS/ATP IL-1B secretion, AlphaLISA, 16 h; active compounds read low | AID 743279 | activity change, % at 57.5 µM | hit rate 4.7% among 360,000; in the data active = activity change below about -50%; inconclusive = mostly about -30% to -49%
#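 THP-1 cells pretreated 1 hr with compounds (up to 57.5 uM final), then stimulated with LPS (250 ng/mL final) plus ATP (1.25 mM final); secreted IL-1B measured by AlphaLISA after 16 hr, decreased signal indicating inhibition.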
# HT1080 IDH1KD tx: HT-1080 IDH1 knockdown cell toxicity (counter line). HT-1080 IDH1 knockdown viability, ATP luminescence, 48 h. Potency, µM (highest dose often 46.1 µM), inactives show at the highest dose activity, negative = toxicity, usual class: cytotoxic. hit rate 2% among 360,000;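 note: potency is the fitted concentration of half-maximal effect; 0% = DMSO wells and -100% = cell-free medium wells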
#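 Luminescent ATP read-out (CellTiter-Glo, 10 min at room temperature) after 48 h compound exposure at 37 °C gave viability of IDH1-knockdown HT-1080 cells. Activity was normalised to DMSO and cell-free wells, then fitted as concentration-response curves.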
# DT40 TDP1 no CPT: qHTS for Inhibitors of human tyrosyl-DNA phosphodiesterase 1 (TDP1): qHTS in cells in absence of CPT; hit rate 15% among 420,000; DT40 Tdp1-/- hTDP1 cells, no CPT, ATP luminescence, 48 h; Potency, µM (top dose mostly 46.2 µM), for inactives: at the top dose activity change, negative = growth inhibition, usual class: inhibitors; note: potency is the fitted concentration of half-maximal effect; nearly all actives have a fitted effect of over 55% in size
#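 Readout: luminescence from CellTiter-Glo after 30 min in the dark at RT. Cells: DT40 Tdp1-/- with stable hTDP1, 400/well. Exposure: compounds alone, ≥48 hr, 37 °C.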
# DT40 TDP1 CPT: DT40-hTDP1 cell growth loss with CPT; Potency, µM (doses to about 46.2 µM), for inactives: top-dose activity change, negative = growth inhibition, actives largely listed as inhibitors; chicken DT40 Tdp1-/-;hTDP1 cells + 20 nM CPT, ATP luminescence, 48 h; hit rate 12% among 420,000; note: potency is the fitted concentration of half-maximal effect; nearly all actives have a fitted effect of over 55% in size
#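 Chicken DT40 Tdp1-/- cells complemented with human TDP1, 400 cells/well, exposed to compounds plus 20 nM camptothecin for at least 48 h at 37 C; viability read as ATP content by CellTiter-Glo luminescence.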
# HT1080-NT tox: kills 2HG-producing HT-1080-NT fibrosarcoma cells | hit rate 1.6% among 360,000 | Potency, µM (doses to about 46.1 µM), inactives show at the top dose activity, negative = less viability, hits mostly cytotoxic | HT-1080-NT fibrosarcoma viability, CellTiter-Glo ATP luminescence, 48 h;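 note: NT is the 2HG producing partner of a matched IDH1 knockdown line; potency is the fitted concentration of half-maximal effect; 0% = DMSO-treated cells and -100% = media-only wells without cells; nearly all actives have a fitted effect of over 55% in size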
#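 750 cells/well, RPMI + 5% FBS; 2 h settle, compound pin-transfer, 48 h at 37 degrees C. CellTiter-Glo 10 min RT, luminescence. Normalized to DMSO and media-only wells.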
# An asterisk follows results filed as active; ? = inconclusive; · = not tested or not shown; [ ] = another dose, or the depositor's remark. Unless noted, calls come from the whole dose curve; as a rule, active = well fitted curve in the direction sought with a large enough effect; inconclusive = small, poorly fitted or top-dose-only effect, or another doubt; inactive = no such curve, though single readings can be large; an effect the other way counts as inactive or inconclusive. Unless noted, % is set by controls: 0 for no effect and ±100 for the full control effect.
SMILES,IL1B secr inh,HT1080 IDH1KD tx,DT40 TDP1 no CPT,DT40 TDP1 CPT,HT1080-NT tox
O=C(NCc1nnc2n1CCN(Cc1cccc(Cl)c1)CC2)c1cccc(F)c1,·,·,4.1µM*,5.2µM*,·
Cc1nn(Cc2ccc(Cl)c(Cl)c2)c(C)c1NC(=O)c1cc(-c2ccc3c(c2)OCO3)on1,-13,?,21µM*,18µM*,?
C[C@H]1CN([C@@H](C)CO)C(=O)CCCn2nncc2CO[C@H]1CN(C)S(=O)(=O)c1ccc(Oc2ccccc2)cc1,20,-4%,12µM*,18µM*,2%
COc1cc(C(=O)NCCSc2ccc(Cl)cc2)cc(OC)c1OC,-15,0%,?,?,-3%
Cc1ccc(CS(=O)(=O)c2ccc(C(=O)N3CCCCC3)cc2[N+](=O)[O-])cc1,-12,-9%,?,?,-1%
O=C(COc1ccc(Br)cc1)N1CCN(c2ncccn2)CC1,58,-1%,?,-10%,-1%
C#Cc1ccc(CN2CCN(Cc3ccsc3)C(CCO)C2)cc1 (stereo not drawn),8,-2%,?,-18%,-11%
CC1=CC(=O)C=C(C)C1=NOc1ccccc1[N+](=O)[O-],?,14%,2.1µM*,1.3µM*,3%
CCCCNc1ccc2nsnc2c1[N+](=O)[O-],5,6%,?,-12%,1%
O=C(CSc1nc2ccccc2n1Cc1ccccc1Cl)NCc1ccccc1,·,·,23µM*,15µM*,·
COc1cc2c(cc1OC)CN(c1nc(CN3CCCC3)nc3sc(C)c(C)c13)CC2,-67*,?,?,-23%,15µM*
Cc1ccc(C)c(S(=O)(=O)N2CCN(C(=O)/C=C/c3ccco3)CC2)c1,14,7%,-27%,?,4%
CCN(CC)S(=O)(=O)c1cccc2cc(C(=O)O)c(O)cc12,-1,1%,-12%,-12%,-5%
O=C(Nc1ccc(Oc2ccc(Br)cc2)cc1)C1=CC=CN2CCS(=O)(=O)N=C12,0,-2%,-4%,-13%,-11%[9.24 µM]
Cc1nnc(SCC(=O)c2cc(C)n(-c3ccc4c(c3)OCO4)c2C)s1,-77*,-23%,23µM*,26µM*,-30%
Cc1ccc(-c2nc(N3CCN(C)CC3)c3ccccc3n2)cc1,?,-5%,?,?,-29%
C=CS(=O)(=O)O,·,·,13%,16%,·
Cc1cccc(N2CCN(C(C(=O)NCc3ccccc3)c3ccco3)CC2)c1C (stereo not drawn),-16,?,?,?,?
O=C(NC1CCCCC1)c1ccc(CSc2nc3ccncc3n2Cc2ccccc2)cc1,·,·,21µM*,?,·
O=C(Cn1c(NCCO)nc2ccccc21)Nc1cccc(S(=O)(=O)N2CCCC2)c1,22,-1%,10µM*,?,-8%
Cc1cc(N2CCCCC2)nc2ccc(NC(=O)/C=C/c3ccc(OCCC(C)C)cc3)cc12,·,·,18µM*,-110%,·
CCC(Sc1nc2ncccc2[nH]1)C(=O)Nc1ccccc1F (stereo not drawn),·,·,?,-24%,·
O=C(/C=C/c1ccco1)NC(=S)Nc1cc(C(F)(F)F)ccc1N1CCOCC1,-19,-7%,?,-20%,20%
O=C(c1ccc(Cl)c([N+](=O)[O-])c1)N(Cc1cccc(Cl)c1)C1CCS(=O)(=O)C1 (stereo not drawn),-93*,5%,?,?,-2%
O=C(Nc1cc(S(=O)(=O)N2CCCCC2)ccc1N1CCCCC1)C1CC1,-3,1%,16µM*,-93%,26%
SMILES,IL1B secr inh,HT1080 IDH1KD tx,DT40 TDP1 no CPT,DT40 TDP1 CPT,HT1080-NT tox
Cc1ccc(O)c(CNc2cnc3ccccc3c2)c1,-88*,?,?,-20%,-14%
O=C(NCCN1CCC(n2c(=O)[nH]c3ccccc32)CC1)c1cccc(Cl)c1,?,-28%,?,16µM*,-26%
Cc1ccccc1-c1nc(CN(Cc2c(C)nn(C)c2C)C2CC2)c(C)o1,-76*,-12%,23µM*,?,-4%
Cc1cc(C)c2c(=O)n3c(nc2c1)C(Cc1ccccc1)NC(=O)c1cc2ccccc2cc1-3 (stereo not drawn),35,-11%,?,?,-26%
O=C1CN(C(=O)CN2CCN(S(=O)(=O)c3ccccc3F)CC2)c2ccccc2N1,21,0%,?,-13%,-9%
COc1ccc(Cl)cc1NC(=O)C1CCN(S(=O)(=O)c2ccc(F)cc2)CC1,·,·,18µM*,?,·
CC(/C=C/C=C/c1ccccc1)=N/NC(=O)C(O)c1ccccc1 (stereo not drawn),-1,-3%,18µM*,-9%,-1%
CCCCNC(=O)NS(=O)(=O)c1ccc(NS(=O)(=O)c2ccccc2)cc1,-3,-3%,-4%,7%,0%
O=C(COc1ccc2cc(Br)ccc2c1)N1CCOCC1,-13,4%,?,15µM*,0%[9.24 µM]
Cn1c(=O)c2c(-c3ccccc3)n3c(c2n(C)c1=O)C(c1ccccc1[N+](=O)[O-])Nc1ccccc1-3 (stereo not drawn),·,·,-82%,23µM*,·
Cc1cccc(OCC(=O)Nc2ccc3c(c2)nc(CCN2CCC(C)CC2)n3C)c1,-64*,-16%,?,?,-19%
CNC(=O)c1sc(N2N=C3/C(=C\c4ccccc4)CCCC3C2c2ccccc2)nc1C (stereo not drawn),-11,-2%,26µM*,?,-7%
Oc1cccc2ccc[n+](CC(O)CBr)c12 (stereo not drawn),·,·,-9%,-2%,·
CC(C)Oc1ccc(C(=O)OCC(=O)NC2CCCCCC2)cc1,18,-9%,16µM*,?,-6%
COc1cccc(N2CCN(CC(=O)NC(C)c3ccccc3)CC2)c1 (stereo not drawn),-14,11%,5%,13%,21%
O=C(NNC(=O)C1CCCO1)c1ccc(Cl)cc1 (stereo not drawn),21,11%,-7%,-24%,-1%
N#Cc1c(C(F)(F)F)cc(-c2ccccc2Cl)[nH]c1=O,25,1%,-26%,-21%,-7%
Cc1ccc(/C(N)=N/OC(=O)N2CCOCC2)cc1,-17,18µM*,?,18µM*,?
CC(C)C(=O)Nc1nnc(S(=O)(=O)N2c3ccccc3CC2C)s1 (stereo not drawn),8,3%,0%,17%,6%
CCOC(=O)C1=C(COc2ccccc2)NC(=O)NC1c1ccc(Br)cc1 (stereo not drawn),?,0%,16µM*,18µM*,9%
Clc1nnc(N/N=C/c2ccccc2)c2ccccc12,-12,?,?,?,?
